Assay outcomes (PubChem)
JMJD2A Tudor = qHTS Assay for Inhibitors of JMJD2A-Tudor Domain. AlphaScreen JMJD2A-Tudor / H3K4me3 peptide binding. hit rate 4.4% among 390,000. Potency, µM (top dose mostly 114 µM), inactives show at the highest dose activity change, negative = inhibition, hits mostly inhibitors. Lysine-specific demethylase 4A (Homo sapiens), O75164; further: potency means the concentration at half of the fitted maximal effect; on the % scale 0 is the no-effect control and ±100 the full control effect; nearly all actives have a fitted effect of over 50% in size
CtBP-E1A inh = qHTS Assay for Inhibitors of the CtBP/E1A Interaction. CtBP / adenovirus E1A interaction (AlphaScreen). AlphaScreen GST-E1A/His-CtBP binding, 1536-well; stronger effect = lower value. activity change, % (concentration not given with the values). hit rate 0.49% among 340,000; in the data active means activity change below about -65%; inconclusive means mostly about -30% to -63%; further: on the % scale 0 is the no-effect control and ±100 the full control effect
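Protein mix (5X: 125 nM each GST-E1A, His-CtBP) was incubated with pinned compound 2 h at 37 deg C in dark, in 50 mM Tris pH 8.0 buffer with 300 mM NaCl. Glutathione donor and nickel acceptor beads followed; AlphaScreen signal read after 1 h.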
BAZ2B block = qHTS Assay for Inhibitors of BAZ2B; Bromodomain adjacent to zinc finger domain protein 2B (Homo sapiens), Q9UIF8; AlphaScreen BAZ2B-H3K14Ac peptide displacement; Potency, µM (doses to about 114 µM), for the others: at the top dose activity change, negative = inhibition, usual class: inhibitors; hit rate 4.4% among 360,000; AID 504333, 2011; further: potency means the concentration at half of the fitted maximal effect; on the % scale 0 is the no-effect control and ±100 the full control effect; nearly all actives have a fitted effect of over 60% in size
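AlphaScreen displacement: compounds (up to 110uM) incubated 30 min at room temperature with a preformed 50 nM BAZ2B/50 nM biotinylated H3K14Ac peptide complex in PBS pH 7.4 with Tween-20. Donor and acceptor beads at 10 ug/mL final added, 20 min light-protected before reading.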
HP1b binding inh = HTS for Inhibitors of HP1-beta Chromodomain Interactions with Methylated Histone Tails. Chromobox protein homolog 1 (Homo sapiens), P83916. AlphaScreen HP1-beta / biotin-H3K9me3 peptide binding. Potency, µM (doses to about 114 µM), without a hit: at the top dose activity change, negative = inhibition, usual class: inhibitors. hit rate 0.56% among 390,000. AID 540317, 2011; further: potency means the concentration at half of the fitted maximal effect; nearly all actives have a fitted effect of over 70% in size
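HP1-beta protein (50 nM final) preincubated 30 min at room temperature with biotinylated H3(1-18)K9me3 peptide (50 nM) in PBS pH 7.4, 0.01% Tween-20, then compound added for 30 min. AlphaScreen streptavidin donor/nickel chelate acceptor beads (10 ug/mL final), 30 min dark, luminescence read.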
Six1-Eya2 inh = qHTS Assay for Inhibitors of the Six1/Eya2 Interaction | hit rate 0.56% among 360,000 | Homeobox protein SIX1 (Homo sapiens) + Protein phosphatase EYA2 (Homo sapiens), … | activity change, % (no concentration beside the values) | AlphaScreen GST-Six1/His-Eya2 binding, biochemical; stronger effect = lower value; in the data active means activity change below about -65%; inconclusive means mostly about -30% to -63%; further: on the % scale 0 is the no-effect control and ±100 the full control effect
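GST-Six1 + His-Eya2 (5X stock: 250/500 nM); Tris pH 8.0, 300 mM NaCl, 0.05% BSA, 0.02% Tween 20; GSH donor/Ni acceptor beads; 1 h 37 °C dark; AlphaScreen readout.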
G9a inh = qHTS Assay for Inhibitors of Histone Lysine Methyltransferase G9a; G9a H3K9 monomethylation, AlphaScreen, 2 h; Potency, µM (doses to about 102 µM), without a hit: at the top dose activity, negative = inhibition, actives largely listed as inhibitors; hit rate 8.8% among 350,000; AID 504332, 2011; further: potency means the concentration at half of the fitted maximal effect; on the % scale 0 is the no-effect control and ±100 the full control effect; nearly all actives have a fitted effect of over 75% in size
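Quantitative HTS format: methyltransferase activity on a biotin-tagged H3K9 peptide is measured by AlphaScreen, using a rabbit anti-monomethyl-H3K9 antibody with streptavidin donor and anti-IgG acceptor beads. Final levels are 20 nM enzyme, 500 nM peptide, 20 uM SAM; 2 h RT.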
* = called active by the depositor; ? = inconclusive; / = not tested or not shown; [ ] = another dose, or the depositor's remark. Sampled rows, rich in hits. Any-hit rate of the full collection: about 10%. Unless noted, the call rests on the fitted dose curve; in most records, active means well fitted inhibition curve with a large enough effect; inconclusive means small, poorly fitted or top-dose-only effect; inactive means no such curve, though single readings can be large or run the other way.

SMILES | JMJD2A Tudor | CtBP-E1A inh | BAZ2B block | HP1b binding inh | Six1-Eya2 inh | G9a inh
O=C(CNS(=O)(=O)c1ccc2ccccc2c1)OCc1nnc(-c2ccccc2)o1 | -9.9% | -0.2 | -2.4% | 21.0% | -22.4 | 22.4µM*
Cc1cc(C)c(COc2ccc(/C=N/n3c(C)n[nH]c3=S)cc2)c(C)c1 | 79.4µM* | -9.6 | ? | ? | -8.4 | ?
COc1ccc(CNC(=O)c2ccc(CNS(=O)(=O)c3ccc(F)cc3)cc2)cc1 | -15.1% | / | 4.0% | 27.1% | / | -5.9%[59 µM]
Cc1ccccc1OCC(=O)NCC(=O)OCC(=O)c1ccc(-c2ccccc2)cc1 | -0.8%[57.1 µM] | / | / | 10.5%[57 µM] | / | /
O=c1cc2oc3cc(O)c(O)cc3c(-c3ccccc3O)c-2cc1O | 3.98µM* | / | 7.94µM* | 14.1µM* | ? | 15.8µM*
COc1ccc(NC(=O)/C=C/C(=O)O)c(OC)c1 | -9.3% | 4.8 | -16.2% | 28.4% | -0.4 | ?
CCOc1ccc(C2=Cc3cc(OC)c(OC)cc3C(=C(Cl)Cl)O2)cc1 | / | / | ? | / | / | 7.08µM*
CCOC(=O)c1ccc(NC(=O)CSc2nc3ncc(Br)c(C)c3[nH]2)cc1 | -0.3% | / | 1.7% | 12.1% | / | -3.2%[59 µM]
COc1ccc(-c2csc(NC(=O)CC(NC(C)=O)c3ccccc3)n2)cc1OC (stereo not drawn) | -20.7% | ? | 79.4µM* | 25.9% | ? | 25.1µM*
CCOC(=O)c1ccc(NC2=CC(=O)C(=O)c3ccccc32)cc1 | ? | -12.4 | ? | ? | -21.0 | ?
Cc1coc2c(C)c3oc(=O)c(CCC(=O)NCCC(=O)O)c(C)c3cc12 | ? | -15.2 | 50.1µM* | 4.7% | -16.5 | 4.7%
Nc1cc2c(cc1[N+](=O)[O-])-c1ccccc1C2=NO | 28.2µM* | 0.2 | / | ? | ? | /
Cc1ccc(C(=O)N/C(=C\c2ccc(Br)cc2)c2nc(=S)[nH][nH]2)cc1 | 44.7µM* | -11.7 | ? | -18.4% | -10.6 | 14.9%
Cc1cccc(CC(=O)NC2CC(=O)N(c3ccccc3)C2)c1 (stereo not drawn) | -18.5% | / | 0.7% | 11.3% | / | 8.8%[59 µM]
CCOc1ccc(CCNC(=O)COC(=O)/C=C/c2ccc(C)o2)cc1OCC | -26.0% | 0.9 | -38.3% | 22.2% | -2.4 | ?
O=S(=O)(c1ccc(Cl)cc1)N1CN(CC2CCCO2)c2nc3ccccc3nc21 (stereo not drawn) | -31.8% | -5.1 | -38.1% | 33.5% | -4.4 | 39.8µM*
Cc1ccc(C)c(NC(=O)Cn2c(=O)n(CCC(C)C)c(=O)c3cccnc32)c1 | 6.5% | / | 6.7% | 81.7% | / | 7.6%[59 µM]
COc1ccc(CNC(=O)C2CCN(c3nc4ccc(C)cc4[nH]3)CC2)cc1 | 4.2% | / | 3.8% | 21.0%[57 µM] | / | 0.1%[59 µM]
Cc1nc2c(c(C)c1CCC(=O)NCc1ccccc1)c(=O)n(C)c(=O)n2C | -12.1% | / | -19.0% | 21.3% | / | -2.3%[59 µM]
Cc1ccc(S(=O)(=O)NN2C(=O)/C(=C/c3cccs3)SC2=S)cc1 | ? | / | ? | -13.6% | -5.5 | 20µM*
Cc1sc2nc(CSCC(=O)N(C)CC(=O)Nc3ccc(F)cc3)[nH]c(=O)c2c1C | -19.3% | -23.8 | -10.5% | 17.0% | -8.3 | 50.1µM*
NC(=S)NNC(=O)c1cccc(Cl)c1 | 6.4% | 9.7 | 29.1% | 30.6% | 7.5 | 70.8µM*
CCC/C(=C1/C(=O)CC(C)(C)C(C(=O)OC)C1=O)N1CCCC1 (stereo not drawn) | -25.5% | 14.9 | -9.6% | 18.6% | 0.3 | 70.8µM*
